Unmarked numbers belong to inactive results.
System: Vero E6 infected with SARS-CoV-2
Assay: SARS-CoV-2 infection rate relative to infected DMSO; higher = more infection, active = 60 or less
Details: 24 h

| Compound | SARS-CoV-2 infection rate [%] |
| --- | --- |
| CC(C)Nc1nc2cc(Cl)c(Cl)cc2n1[C@H]1O[C@@H](CO)[C@H](O)[C@@H]1O [maribavir] (10 µM) | 122 |
| COc1ccccc1Oc1c(NS(=O)(=O)c2ccc(C(C)(C)C)cc2)nc(-c2ncccn2)nc1OCCO [bosentan] (10 µM) | 112 |
| CCn1cnc2c(Nc3cccc(Cl)c3)nc(N[C@@H]3CCCC[C@@H]3N)nc21 (0.833333 µM) | 114 |
| NC(=O)c1cc([N+](=O)[O-])cc([N+](=O)[O-])c1 [nitromide] (10 µM) | 83.5 |
| CC1(C)CC(=O)c2c(C(F)(F)F)nn(-c3ccc(C(N)=O)c(N[C@H]4CC[C@H](O)CC4)c3)c2C1 (10 µM) | 102 |
| CC1(C)C(=O)N(CCN2CCC(C(=O)c3ccc(F)cc3)CC2)c2ccccc21 (10 µM) | 110 |
| COC(=O)CC[C@@H]1N=C(c2ccccn2)c2cc(Br)ccc2-n2c(C)cnc21 [remimazolam] (10 µM) | 95 |
| CCC(C)n1ncn(-c2ccc(N3CCN(c4ccc(OCC5COC(Cn6cncn6)(c6ccc(Cl)cc6Cl)O5)cc4)CC3)cc2)c1=O (centres undefined) [itraconazole] (10 µM) | 104 |
| CC(=O)NC1N=C(c2ccccc2)c2ccccc2NC1=O (centres undefined) (10 µM) | 105 |
| CO[C@@]1(NC(=O)Cc2cccs2)C(=O)N2C(C(=O)O)=C(COC(N)=O)CS[C@@H]21 [cefoxitin] (10 µM) | 100 |
| COc1cccc2c1c(O)c(C(=O)N(C)c1ccc(C(F)(F)F)cc1)c(=O)n2C [tasquinimod] (10 µM) | 92 |
| Cc1cc(C)nc(NS(=O)(=O)c2ccc(NC(=S)NC(=O)COc3ccc(Br)cc3Cl)cc2)n1 (10 µM) | 108 |
| Nc1ccc(S(=O)(=O)c2ccc(N)cc2)cc1 [dapsone] (10 µM) | 99.5 |
| CCCCCCCCCCCCCCCCOc1nc2ccc(C)cc2c(=O)o1 [cetilistat] (10 µM) | 104 |

Source: the supplement of paper PMC13380429
